Screening results deposited in PubChem by National Center for Advancing Translational Sciences (NCATS).
This is a sample that favours compounds with a hit; in the whole collection about 3% have one here.
VDR inhibitor = blocks the human vitamin D receptor; Potency, µM, actives largely listed as inhibitors; VDR-SRC2-3 peptide fluorescence polarization, 2 h; 400,000 tested, 0.93% active; P11473
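Fluorescence polarization assay measuring small-molecule disruption of VDR binding to the coregulator peptide SRC2-3. Compounds were pin-transferred (23 nl) into the reagent mix and incubated 2 h at room temperature before reading.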
KAT2A inh = GCN5L2 (KAT2A) acetyltransferase inhibition | AID 504327 | Potency, µM (doses to about 58.9 µM), usual class: inhibitors | 390,000 tested, 0.21% active | GCN5L2 HAT assay, ThioGlo1 CoA-SH fluorescence
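Preincubate 20nM GCN5L2 with compound 15 min, RT → add 50uM ThioGlo1 + 75uM H3(1-25) + 70uM acetyl-CoA → read fluorescence 0 and 20 min. Primary qHTS; fluorescent artifacts likely.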
USP1-UAF1 inh = blocks the human USP1/UAF1 deubiquitinase complex | O94782 | recombinant USP1/UAF1, Ub-Rhodamine cleavage fluorescence | Potency, µM (titrated, usually from 57.1 µM), usual class: inhibitors | 390,000 tested, 0.23% active; also: nearly all actives have a fitted effect of over 60% in size
Target sequence (O94782 whole entry, looked up): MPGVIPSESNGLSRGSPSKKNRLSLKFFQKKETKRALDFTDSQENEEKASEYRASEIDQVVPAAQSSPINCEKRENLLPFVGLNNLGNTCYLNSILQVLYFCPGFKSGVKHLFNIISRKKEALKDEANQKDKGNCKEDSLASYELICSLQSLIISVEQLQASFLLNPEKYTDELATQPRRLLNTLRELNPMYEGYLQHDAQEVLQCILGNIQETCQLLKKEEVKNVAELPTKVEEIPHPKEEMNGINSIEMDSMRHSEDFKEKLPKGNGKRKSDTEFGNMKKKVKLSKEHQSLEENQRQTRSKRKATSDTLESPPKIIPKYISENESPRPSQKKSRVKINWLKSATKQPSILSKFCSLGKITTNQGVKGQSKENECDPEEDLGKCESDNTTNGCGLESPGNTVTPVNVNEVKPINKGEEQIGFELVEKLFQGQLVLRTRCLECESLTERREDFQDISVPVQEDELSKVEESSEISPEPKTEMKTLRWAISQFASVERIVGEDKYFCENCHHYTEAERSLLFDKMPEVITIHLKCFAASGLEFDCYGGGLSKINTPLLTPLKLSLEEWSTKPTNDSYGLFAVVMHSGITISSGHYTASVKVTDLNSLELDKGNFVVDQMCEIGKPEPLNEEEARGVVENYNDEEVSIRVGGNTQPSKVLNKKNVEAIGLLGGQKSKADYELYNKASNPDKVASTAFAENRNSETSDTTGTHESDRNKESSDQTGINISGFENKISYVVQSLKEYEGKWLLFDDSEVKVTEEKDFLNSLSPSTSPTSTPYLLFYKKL
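USP1/UAF1 complex (1 nM) preincubated 15 min at room temperature with compound, then Ub-Rho substrate (150 nM final) added. Kinetic fluorescence at 480/540 nm over 6 reads at 60 s intervals; 50 mM HEPES pH 7.8, 0.5 mM EDTA, 0.1 mg/ml BSA, 1 mM TCEP, 0.01% Tween-20.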
TSG101-PTAP inh = blocks PTAP/TSG101 interaction to inhibit HIV-1 budding | Q99816 | Fluorescence polarization, FITC-PTAP peptide / Tsg101 binding | Potency, µM (top dose mostly 115 µM), usual class: inhibitors | AID 493005 | 340,000 tested, under 10 active; active = well fitted inhibition curve with a large enough effect in the main read-out, with a control signal flat, not every such curve was filed as active; inconclusive = small, poorly fitted or top-dose-only effect, or effect the other way, or a change in a side signal; inactive = no such curve, though single readings can be large or run the other way
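Compounds were pin-transferred onto Tsg101 binding domain (10 uM final) in HEPES pH 7.5 buffer, then FITC-PTAP peptide was added at 50 nM final. After 20 min at RT, polarization reported peptide displacement across a qHTS concentration series.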
PLK1 PBD inh = blocks phosphopeptide binding to human PLK1 polo-box domain | P53350 | Plk1 PBD binding of FITC phosphopeptide, fluorescence polarization | Potency, µM, hits mostly inhibitors | 360,000 tested, 2.8% active | AID 720504; also: series mostly up to about 57 µM; nearly all actives have a fitted effect of over 65% in size
USP1-UAF1 confirm = blocks human USP1/UAF1 cleavage of Ub-Rhodamine; shares compounds with VDR inhibitor; Ub-Rhodamine cleavage, fluorescence kinetic read; Potency, µM (series often up to 56.8 µM), actives largely listed as inhibitors; 50 tested, 50% active
VDR confirm = inhibits human vitamin D receptor, primary hit validation; shares compounds with VDR inhibitor; VDR-coactivator inhibition assay, qHTS confirmation; AID 602199; Potency, µM, actives largely listed as inhibitors; 840 tested, 89% active
VDR FP = confirmation of human VDR-coactivator binding inhibitors, fluorescein label. shares compounds with VDR inhibitor. VDR-coactivator binding, fluorescein fluorescence polarization. Potency, µM (top dose mostly 57.1 µM), hits mostly inhibitors. 840 tested, 48% active
VDR bla reporter = inhibits human VDR in beta-lactamase reporter cells; VDR beta-lactamase reporter cells, FRET ratio; cells co-treated with VDR agonist LG190178; Potency, µM (highest dose often 46.1 µM), usual class: inhibitors; AID 602202; shares compounds with VDR inhibitor; 840 tested, 23% active
VDR cytotox = cell toxicity, VDR inhibitor hit counter-screen; shares compounds with VDR inhibitor; cytotoxicity counter-screen, cell viability, qHTS; Potency, µM (doses to about 48.3 µM), hits mostly cytotoxic; 840 tested, 18% active; AID 602204; also: nearly all actives have a fitted effect of over 75% in size
Hits are given with their value; . = inactive; ? = inconclusive; / = no result given. Unless noted, calls follow the shape of the dose curve; as a rule, active = well fitted curve in the direction sought with a large enough effect; inconclusive = small, poorly fitted or top-dose-only effect, or another doubt; inactive = no such curve, though single readings can be large; an effect the other way counts as inactive or inconclusive.

SMILES	VDR inhibitor	KAT2A inh	USP1-UAF1 inh	TSG101-PTAP inh	PLK1 PBD inh	VDR confirm	VDR FP	VDR bla reporter	VDR cytotox	others
CN1C(=O)/C(=C/c2cccc([N+](=O)[O-])c2)C(=O)N1c1ccccc1	32µM	.	.	.	2.4µM	13	?	.	.
O=C(COC(=O)C(Cc1c[nH]c2ccccc12)NC(=O)c1ccc(Cl)cc1)c1ccc(Cl)cc1 (stereo unspecified)	.	.	?	/	/	/	/	/	/
Brc1ccc(-c2nc3ccccc3s2)s1	.	.	.	.	.	/	/	/	/
COc1ccc(C(=O)/C=C/C(=O)N(CC(=O)NC2CCCCC2)Cc2ccccc2)c(O)c1	28µM	.	.	.	5.3µM	12	?	13µM	?
COCCn1c(-c2ccc(OC)cc2)nc2ccccc21	.	.	.	.	.	/	/	/	/
Fc1cccc(Cl)c1CNc1ccc(N2CCCC2)cc1	50µM	.	.	.	21µM	12	13µM	.	?
CCOC(=O)c1sc(N)c(C(=O)Nc2ccccc2OC)c1C	71µM	?	?	.	4.7µM	11	?	.	?
Cc1ccc(CC(=O)NNC(=O)c2ccncc2)cc1C	79µM	.	.	.	12µM	27	28µM	.	.
CCOC(=O)N1C(=O)[C@@](CC)(c2ccccc2)N1C(=O)OCC	79µM	.	?	.	13µM	21	.	.	?
Clc1ccc(C[n+]2csc3ccccc32)cc1	50µM	.	.	.	27µM	15	?	.	.
CCCc1cc(C(=O)Nc2sc(C(C)=O)c(C)c2C(=O)OCC)no1	.	?	.	.	?	/	/	/	/
O=C1C2C3C=CC(C3)C2C(=O)N1CNc1ccc(O)cc1 (stereo unspecified)	/	.	/	/	/	/	/	/	/
Cc1cc(N2CCOCC2)ccc1/C=C\[N+](=O)[O-]	28µM	.	.	.	13µM	6.7	.	?	16µM
CCOC(=O)c1cc(-c2ccccc2)sc1NC(=O)c1ccc(OC)cc1	50µM	.	.	.	5.3µM	30	13µM	.	.
CC(Sc1nnc(-c2ccco2)n1C)C(=O)N1C(C)CCCC1C (stereo unspecified)	.	.	.	.	.	/	/	/	/
CCOc1ccc(/C=C/C(=O)Nc2sc3c(c2C(=O)OC)C(C(=O)OC)CC3)cc1 (stereo unspecified)	22µM	?	?	/	/	?	3.5µM	13µM	?
CCN(CC)C(=O)Oc1ccc(Br)cc1C(=O)Nc1ccc(F)cc1F	.	.	.	.	.	/	/	/	/
Cc1ccc(C(=O)/C=C/C(=O)O)cc1	14µM	.	.	.	?	7.5	10µM	.	?
O=C1NC(=O)/C(=C/c2ccc(-c3ccc(F)cc3O)o2)S1	13µM	?	/	/	/	/	/	/	/	USP1-UAF1 confirm=53µM
CCc1cccc(N2C(=O)CSC23C(=O)Nc2ccccc23)c1 (stereo unspecified)	.	.	.	/	/	/	/	/	/
COc1cc(/C=C/C(=O)c2ccc(F)cc2)cc(OC)c1OC	32µM	.	.	.	.	21	?	?	?
CCN(CC)c1ccc(C=Nc2ccc(N(C)C)cc2)c(O)c1	?	.	?	?	.	4	.	.	.
